In PubChem BioAssay AID999 (SRMLSC, 2007) one finds viability data, which are given here for 30 compounds.

Values without a mark were called inactive. The source made the active and inactive calls.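 How the source made its calls: active means viability at or below 21.59%, 3 SD under the median of tested compounds; inactive means the rest.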

The nature of the experiment: viability loss in PTEN-deleted cells – cell-based, validation, diverse DP compound set (AID 999).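 Further: 100% = median luminescence of untreated cell control wells and 0% = no signal.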 The note with it: HCT116 PTEN-null viability, CellTiter-Glo, 60 h; at 10 µM; hits give low values. In general terms: Cellular ATP, detected with luciferase, serves as a proxy for viable cell number.
For the compound `CCC(C)C(O)C(C)C(=O)C(C)/C=C(\C)CC(C)C1OC(=O)C1CC` (stereo not given), the viability (commonly a read-out of living cells in per cent, often relative to untreated cells) is 97.1%. With `CC1(C)OC2CC(=O)OCC23C1CC(=O)C1(C)C3CC[C@@]2(C)[C@H](c3ccoc3)OC(=O)C3OC312` (stereo not given in full), the viability was 97.3%. As to `C=C(C)C1CC=C(C)C(O)C1` (stereo not given), the viability was 89.2%. Take `O=C(c1ccc(F)cc1)C1CCN(CCn2c(=O)[nH]c3ccccc3c2=O)CC1`: the viability was 94.8%. `CC1(COc2ccc(CC3SC(=O)NC3=O)cc2)CCCCC1` (stereo not given): the viability is 95.3%. As for `O=C(c1ccccc1)c1ccccc1`, the viability is 100%. `CN=C(NC#N)NCCSCc1nc[nH]c1C`: the viability is 99.4%. Consider `C=C1C(=O)[C@]23[C@H](O)[C@H]1CC[C@H]2[C@@]12COC3(O)[C@H](O)[C@@H]1C(C)(C)CC[C@@H]2O`, for which the viability is 76.4%. The figure for `Cc1ccc2c(c1)C(=O)C1(O)CCN(c3ccccc3)C1=N2` (stereo not given) is 91.9%; for `C/C=C1/C2C=C(C)CC1(N)c1ccc(=O)[nH]c1C2` (stereo not given) it is 93.8%; for `COc1ccc(-c2cc(C(=O)O)no2)cc1` it is 97.7%.

In the case of `COc1ccc(/C=C/c2cc(OC)cc(=O)o2)cc1`, the viability was 85.2%.

Take `COc1ccc2c(c1)c(CC(=O)O)c(C)n2C(=O)c1ccc(Cl)cc1`: the viability is 105%.

`[O][C@H]1[C@@H](O)[C@@H](CO)O[C@@H](O[C@@H]2[C@@H]3OC[C@H]2O[C@H](O[C@@H]2[C@@H](O)[C@H](C[C@@H]4[C@@H]5OC[C@H]4O[CH][C@@H]5O)O[C@H](CO)[C@@H]2OS(=O)(=O)O)[C@@H]3OS(=O)(=O)O)[C@@H]1O`: the viability is 100%.

On to `CC1(C)CCC[C@@](C)([C@H]2CC[C@]3(C)[C@@H]2[C@H](O)C[C@@H]2[C@@]4(C)CC[C@H](O)C(C)(C)[C@@H]4[C@@H](O)C[C@]23C)O1`, for which the viability was 100%. The figure for `NC(=NCc1ccccc1)NC(=O)c1nc(Cl)c(N)nc1N` is 77.3%. The figure for `CC12CC3(O)OC(O1)C1(COC(=O)c4ccccc4)[C@@H]3CC21O[C@@H]1O[C@H](CO)[C@@H](O)[C@H](O)[C@H]1O` is 95.3%; for `COc1ccc(CCN2CCC(Nc3nc4ccccc4n3Cc3ccc(F)cc3)CC2)cc1` it is 16.6% (active); for `C[C@@H]1C[C@@H]([C@@H](C)CC2CC(=O)NC(=O)C2)C(=O)[C@@H](C)C1` it is 30.2%. As for `O=c1[nH]c(=O)n(C2CCCO2)cc1F` (stereo not given), the figure is 101%; as for `COC(=O)Nc1nc2ccc(C(=O)c3cccs3)cc2[nH]1`, 50.2%. As for `O=c1[nH]cnc2ccccc12`, the viability was 82.7%.

For `C=C(C)[C@H]1CC=C(CO)CC1`, the viability is 96%.

Take `COc1ccc(C2CNC(=O)C2)cc1OC1CCCC1` (stereo not given): the viability was 96.5%. The figure for `CC(C)NCC(O)COc1cccc2ccccc12` (stereo not given) is 89.1%; for `COc1cc([C@@H]2c3cc4c(cc3[C@H](O)[C@H]3COC(=O)[C@H]23)OCO4)cc(OC)c1OC` it is 24.6%; for `CC1COC2=C1C(=O)C(=O)c1c2ccc2c1CCCC2(C)C` (stereo not given) it is 17.8% (active).

In the case of `O=C1OC(c2cc(I)c(O)c(I)c2)(c2cc(I)c(O)c(I)c2)c2ccccc21`, the viability is 93.5%. As for `COc1cc2c(c(OC)c1OC)-c1ccc(OC)c(=O)cc1[C@@H](NC(C)=O)CC2`, the figure is 32.5%; as for `C[C@@H]1CC[C@]2(C(=O)O)CC[C@]3(C)C(=CCC4[C@@]5(C)C[C@@H](O)[C@H](O)[C@@](C)(CO)C5CC[C@]43C)C2[C@H]1C` (stereo not given in full), 94.3%.
